Assay outcomes deposited in PubChem BioAssay by National Center for Advancing Translational Sciences (NCATS).
This is a sample that favours compounds with a hit; in the whole collection about 10% have one here.
MCF10A rereplic = induces DNA re-replication in MCF 10a normal breast cells; 2.9% of 350,000 active; AID 624296; Potency, µM (top dose mostly 46.1 µM), hits mostly activators; MCF 10A DNA re-replication, Hoechst nuclear intensity, 48 h; note: nearly all actives have a fitted effect of over 50% in size
ELG1 repair inh = inhibitors of ELG1-dependent DNA repair in HEK293T cells. HEK293T ELG1-luciferase reporter, luminescence, 16 h; DNA damage induced by 5-fluorouridine. Potency, µM (doses to about 46.1 µM), hits mostly inhibitors. 2.3% of 330,000 active; note: nearly all actives have a fitted effect of over 55% in size
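HEK293T cells expressing luciferase-tagged ELG1 (2,000/well) received 5-Fluorouridine plus compound or DMSO for 16 hr at 37 °C. Luciferase was read by ONE-Glo luminescence after 30 min at room temperature.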
Gal4-VP16 FLuc = Gal4-VP16 reporter inhibition counter-screen. Potency, µM (series often up to 53.6 µM), most hits filed as inhibitors. Drosophila S2 Gal4-VP16 UAS-luciferase, luminescence, 20 h. 3.5% of 310,000 active. AID 2546;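 note: Gal4-VP16 expression switched on by copper sulfate through the metallothionein promoter; nearly all actives have a fitted effect of over 50% in size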
RORg inh = ROR gamma (mouse) transcription inhibition. P51450. Drosophila S2 Gal4-RORgamma UAS-luciferase reporter, 20 h. Potency, µM (series often up to 53.6 µM), actives largely listed as inhibitors. 5.4% of 310,000 active; note: nearly all actives have a fitted effect of over 60% in size
Target sequence (P51450 whole entry, looked up, the tested form may be a part): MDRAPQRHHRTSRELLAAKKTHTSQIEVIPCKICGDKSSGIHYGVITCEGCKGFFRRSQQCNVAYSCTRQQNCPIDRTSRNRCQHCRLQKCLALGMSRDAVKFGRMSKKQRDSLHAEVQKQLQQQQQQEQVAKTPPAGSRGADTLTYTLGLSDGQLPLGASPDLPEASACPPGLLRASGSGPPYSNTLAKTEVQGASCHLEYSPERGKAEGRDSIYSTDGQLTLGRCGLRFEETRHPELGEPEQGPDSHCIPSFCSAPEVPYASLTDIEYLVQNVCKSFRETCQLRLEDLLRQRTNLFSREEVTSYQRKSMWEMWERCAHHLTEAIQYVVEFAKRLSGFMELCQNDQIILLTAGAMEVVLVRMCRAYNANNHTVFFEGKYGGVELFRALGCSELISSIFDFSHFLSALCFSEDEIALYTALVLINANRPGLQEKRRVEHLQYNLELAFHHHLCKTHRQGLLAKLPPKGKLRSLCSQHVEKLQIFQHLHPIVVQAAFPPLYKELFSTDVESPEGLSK
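ROR gamma transcriptional activity was tracked as Gal4-UAS luciferase output in stably transfected Drosophila Schneider cells, with compound added 1 hr before 700 uM copper sulfate induction and a 20 hr ambient-temperature incubation.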
SW480 rerep = DNA re-replication induction in SW480 cells. SW480 DNA re-replication, Hoechst DNA content imaging, 48 h. Potency, µM (top dose mostly 46.1 µM), most hits filed as activators. 1.8% of 340,000 active. AID 624297; note: nearly all actives have a fitted effect of over 55% in size
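Image-based read-out: total Hoechst fluorescence of nuclei (405 nm excitation, 500-530 nm emission), with hits raising the fraction of high-intensity nuclei. SW480 colon cells incubated 48 hr with compounds at 37 C.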
Numbers stand for hits; 0 = inactive; ? = inconclusive; - = no result shown; [ ] = dose if it differs, or a comment. Calls come from the whole dose curve; as a rule, active = well fitted curve in the direction sought with a large enough effect; inconclusive = small, poorly fitted or top-dose-only effect, or another doubt; inactive = no such curve, though single readings can be large; an effect the other way counts as inactive or inconclusive.

SMILES	MCF10A rereplic	ELG1 repair inh	Gal4-VP16 FLuc	RORg inh	SW480 rerep
COc1ccccc1NC(=O)CCCc1nnc2n(C)c(=O)c3sccc3n12	0	0	0	0	0
Cc1ccc(NC(=O)COC(=O)CCC2CCCC2)cc1S(=O)(=O)N1CCOCC1	0	0	-	-	0
Cc1cccc(-n2cc(-c3ccccc3)[nH]c2=S)c1	0	0	7.08µM	2.51µM	0
COc1ccc(OC)c(Nc2nc(=O)c3cccnc3s2)c1	0	0	3.2µM	4.5µM	0
CN(Cc1ccco1)c1ncnc2ccc(-c3ccc4c(ccn4C)c3)cc12	?	0	-	-	3.7µM
C/C(CC(=O)N1CCN(C=O)CC1)=N\NC(=O)c1cccc([N+](=O)[O-])c1	0	0	0	0	0
Cc1ccc(/C=N/n2c(-c3cccs3)n[nH]c2=S)cc1	?	0	?	2µM	0
S=c1[nH]nc(CN2CCCCC2)n1-c1ccc(Cl)cc1	0	0	?	7.1µM	0
O=C(NC(=S)N1CCCCCC1)c1ccccc1Cl	0	0	1µM	0.79µM	0
CCOc1cc(CNCc2cccnc2)cc(Br)c1OCC(N)=O	0	0	0	0	0
O=C1N=c2ccccc2=C1c1c(O)n(-c2cccc(F)c2)[nH]c1=O	?	0	0	0	0
CC1CC=CC2C1C(=O)N(Cc1ccccc1)C2c1ccc2ccccc2c1 (stereo not given)	-	-	0	?	-
Cc1cccc2cc(CN(Cc3nnnn3Cc3ccco3)C3CCCC3)c3nnnn3c12	?	21µM	0[0.365 µM]	0	0
COc1cccc(C(=O)Nc2ccc3c(cc2=O)[C@@H](NC(C)=O)CCc2cc(OC)c(OC)c(OC)c2-3)c1	5.8µM	?	0	0	7.31µM
COC(=O)CNC(=O)c1sc2ncn(CC(=O)Nc3ccc(C)c(Cl)c3)c(=O)c2c1C	0	0	0	0	0
CCCn1c(COc2ccccc2OC)nc2ccccc21	0	0	?	10µM	0
O=C(Cn1ccc2ccccc2c1=O)NCC(=O)N1CCCCC1	0	0	0	0	0
Cc1ccc(CNC(=O)C(C(=O)NCc2ccc(C)o2)c2ncc(C(F)(F)F)cc2Cl)o1	0	0	0	0	0
CN(C)S(=O)(=O)Oc1ccc(C(=O)Nc2cccc(C(F)(F)F)c2)cc1	0	21µM	0	0	0
Cc1ccc(S(=O)(=O)Nc2ccc3c(c2)nc(CCN2CCN(c4ccccn4)CC2)n3C)cc1	0	0	0	0	1µM
CC(C)NC(=S)N/N=C/c1ccc(N2CCOCC2)cc1	0	?	4.5µM	2.8µM	0
C(=N\Nc1nc(N2CCCC2)nc(N2CCCC2)n1)/c1cccnc1	0	0	0	0	0
CC(C)(C)NC(=O)COc1ccc(CNCCc2ccccc2)cc1	0	0	0	0	0
O=c1nc(/C=C/c2cc([N+](=O)[O-])ccc2Cl)cc(C(F)(F)F)[nH]1	3.26µM	?	0	0	0
CCN(CC(=O)Nc1ccccc1C(F)(F)F)C(=O)c1ccc2c(c1)NC(=O)CS2	0	0	-	-	?
SMILES	MCF10A rereplic	ELG1 repair inh	Gal4-VP16 FLuc	RORg inh	SW480 rerep
CCOC(=O)C(=O)N(Nc1ccccc1C)c1ccccc1C	0	0	?	2.8µM	0
CCOC(=O)c1cc2nc(Nc3ccc(OC)cc3)sc2s1	4.6µM	?	0	0	?
COc1ccc(C2Cc3ccccc3C(=O)O2)cc1 (stereo not given)	0	0	0	0	21µM
CCC(C)[C@H]1CNC(=S)N1CCC12CC3CC(CC(C3)C1)C2 (stereo not given in full)	0	0	2.8µM	0.89µM	0
CC1(C)CC(NC(=S)Nc2ccc(S(N)(=O)=O)cc2)CC(C)(C)N1	0	0	0	0	0
CCC(C)c1ccc(NC(=S)Nc2ccc(OC)cc2)cc1 (stereo not given)	?	0	5.6µM	7.1µM	0
FC(F)(F)C(F)(F)C(F)(F)C(F)(F)C(F)(F)F	0	-	0	0	0
CC(C)CCn1nnnc1CN1CCN(C(=O)c2ccco2)CC1	0	0	0	0	0
Cc1nccc2[nH]c(=O)c(C(=O)NC(C)CCc3ccccc3)cc12 (stereo not given)	-	0	0	0	-
CC(C)(C)OC(=O)[C@H](Cc1ccccc1)NC(=O)c1[nH]cnc1C(=O)N[C@@H](Cc1ccccc1)C(=O)OCc1ccccc1	0	0	?	7.1µM	0[9.22 µM]
Cc1ccc(S(=O)(=O)NC(CC(=O)O)c2cccs2)cc1 (stereo not given)	0	0	0	0	0
O=C(CCn1nc(-c2ccc(F)cc2)ccc1=O)NCc1ccccc1	0	?	0	0	0
COc1ccc(NC(=O)Cn2nc(C(=O)O)c3ccccc3c2=O)cc1S(=O)(=O)N1CCCCC1	0	0	-	-	0
Cc1cc(Br)c(OCC(=O)NN)c2c1CCC2	15µM	0	0	0	0
COC1=CCC2([N+](=O)[O-])CN(CCO)CC1([N+](=O)[O-])C2 (stereo not given)	0	0	0	0	0
COc1ccc(C=O)cc1COc1ccccc1F	0	0	0	0	?
O=C(CN1CCCCC1)Nc1nnc(-c2ccc([N+](=O)[O-])cc2)s1	0	0	0	10µM	0
c1ccc(Oc2nc(-c3ccccn3)nc3ccccc23)cc1	?	?	3.16µM	0.631µM	20.6µM
COCCCNc1c2c3c(cccc3[nH]c1=O)C(=O)c1ccccc1-2	15µM	12µM	0	0	18µM
CCCCCc1ccc(-c2cn(CN3C(=O)c4ccccc4C3=O)nn2)cc1	0	0	0	0	0
O=C(NC1CCCC1)C(c1ccc(F)cc1)N(Cc1ccc(F)cc1)C(=O)CCl (stereo not given)	0	0	0	0	?
CC(C)(C)NC(=S)NC(C)(C)C	0	0	?	11.2µM	0
Cc1ccc(CNC(=O)C2CCCN(c3cnccn3)C2)cc1 (stereo not given)	0	0	0	0	0
CC(C)NC(=S)N/N=C/c1cc(Br)ccc1O	?	0	4.47µM	5.01µM	?
Cc1ccc(OCCn2cnc3c2c(=O)n(C)c(=O)n3C)cc1	0	0	0	?	?
SMILES	MCF10A rereplic	ELG1 repair inh	Gal4-VP16 FLuc	RORg inh	SW480 rerep
CC(=O)c1cc2c(cc1NS(=O)(=O)c1ccc(C)cc1)OCCO2	15µM	0	0	0	?
O=C(NCC1CCCO1)C(=O)N/N=C/c1c(F)cccc1Cl (stereo not given)	0	0	0	0	0
CCSc1nnc(NC(=O)CSc2nnc(CNC(=O)c3ccc(OC)c(OC)c3)o2)s1	0	?	?	18µM	0
O=C(COC(=O)c1cc(Cl)ccc1O)Nc1cc(C(F)(F)F)ccc1N1CCOCC1	0	0	-	-	0
CCCCc1ccc(N/C(N)=N/c2nc(C)cc(C)n2)cc1	?	?	?	0	?
CCOc1ccc(CCNC(=O)c2cc(-c3ccccc3)c(N3CCOCC3)s2)cc1OCC	0	16.4µM	0	0	0
NC(=S)N/N=C/c1ccccc1OCc1cccc(Cl)c1	?	0	4µM	0.79µM	?
Cc1csc(NC(=O)/C=C/c2ccc3c(c2)OCO3)n1	18µM	?	?	0	0
